Assay outcomes deposited in PubChem by NMMLSC.
Shown are actives, neighbours in structure and some others; about 1.3% of the full set was active somewhere.
RPL19A TOR yeast: modulators of TOR pathway RPL19A-GFP in S. cerevisiae. S. cerevisiae RPL19A-GFP strain, flow cytometry, 3 h; hits give low values. percent response vs DMSO, % at 10 µM. 330,000 tested, 0.3% active. AID 2025;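 active = percent response vs DMSO below 50%; inconclusive = fewer than 70 events counted for the yeast strain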;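 also: median channel GFP fluorescence of the barcoded RPL19A-GFP strain; ratio of sample median GFP to plate DMSO average so 100% = DMSO; lower means less RPL19A-GFP as with rapamycin TOR inhibition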
Efflux pump inh: inhibitors of Candida antifungal efflux pumps expressed in yeast; S. cerevisiae Candida pump triplex, Nile Red efflux; 330,000 tested, 0.44% active; inhibition, % at 10 µM;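 active = plate passing quality check with inhibition over a set limit, or well fluorescence over plate mean plus 4 SD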;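 also: Nile Red retained in pooled yeast measured as flow cytometry median fluorescence; 0% = buffer negative control and 100% = Enniatin B positive control; higher means more Nile Red kept so more efflux inhibition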
CIT2 TOR yeast: modulators of TOR pathway CIT2-GFP in S. cerevisiae; 320,000 tested, 0.065% active; S. cerevisiae CIT2-GFP strain, flow cytometry, 3 h; 100 means same as DMSO wells; GFP response vs DMSO, % at 10 µM;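 active = GFP response relative to DMSO above a set limit, near the screen mean plus 3 SD, cut at about 150% in these data; inconclusive = Fewer than 70 cells measured for a yeast strain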;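 also: ratio of well median GFP fluorescence to mean of DMSO wells on the plate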
MEP2-GFP yeast: yeast TOR pathway MEP2-GFP modulation; S. cerevisiae MEP2-GFP strain, flow cytometry GFP, 3 h; 100% = DMSO control level; GFP response vs DMSO, % at 10 µM; 330,000 tested, 0.51% active;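 active = GFP response versus DMSO above a set limit, roughly screen mean plus 3 SD, cut at about 180% in these data; inconclusive = fewer than 70 cells counted for a yeast strain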;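 also: median GFP fluorescence of the barcode-gated MEP2-GFP cells per well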
LAP4 TOR yeast: yeast TOR pathway LAP4-GFP modulation; S. cerevisiae LAP4-GFP multiplex, flow cytometry GFP, 3 h; median GFP as percent of DMSO wells; 320,000 tested, 0.34% active; GFP response vs DMSO, % at 10 µM;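 active = GFP response vs DMSO above a set limit, about the screen mean plus 3 SD, cut at about 150% in these data; inconclusive = under 70 cell events counted for the yeast strain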
AGP1 TOR yeast: yeast TOR pathway AGP1-GFP modulation; S. cerevisiae AGP1-GFP multiplex flow cytometry, 3 h; GFP as percent of DMSO wells; GFP response vs DMSO, % at 10 µM; 320,000 tested, 0.02% active; AID 2066;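 active = GFP response relative to DMSO above a set limit, near screen average plus 3 SD, cut at about 150% in these data; inconclusive = fewer than 70 cells counted for the yeast strain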;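 also: median GFP channel fluorescence of the gated AGP1 strain per well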
The depositor's hits bear a star; ? = inconclusive; nt = no result given; [ ] = another dose, or the depositor's remark.

SMILES | RPL19A TOR yeast | Efflux pump inh | CIT2 TOR yeast | MEP2-GFP yeast | LAP4 TOR yeast | AGP1 TOR yeast
O=C1NC(Cc2ccccc2)C(=O)Nc2ccc(Br)cc21 (configuration not stated) | 109 | 0 | 106 | 109 | 100 | 103
CC(=O)Oc1cc2c(cc1Cl)C1(CC(c3ccccc3Cl)O2)CC(C)(C)NC(=S)N1 (configuration not stated) | 101 | 114* | 92 | 108 | 110 | nt
Cc1ccc(CNC(=O)Nc2ccccc2)c(C)c1 | 92 | 0 | 99 | 104 | 90 | 91
Cc1cccc(NC(=O)c2cc3c(=O)n4ccccc4nc3n(CC(C)C)c2=N)c1 | 101 | 0 | 101 | 105 | 108 | 107
Cc1ccc(S(=O)(=O)NCC(=O)Nc2ccc(C(F)(F)F)cc2)cc1 | 41*[may fluoresce violet] | 0 | ? | 173 | 99 | nt
COc1ccc(/C=N/NC(=O)Cn2nc([N+](=O)[O-])cc2C)c(OC)c1OC | 33*[may fluoresce violet] | 0 | ? | 208*[may fluoresce violet] | 100 | ?
CN1CCN(CC(=O)N2CCn3c4c(c5cc(C6CCCCC6)ccc53)CCCC42)CC1 (configuration not stated) | 91 | 0 | 89 | 104 | 169* | 99
Cc1cc(-c2ccccc2)n(-c2ccccc2)n1 | 100 | 0 | 99 | 99 | 87 | 98
CCCNC(=O)c1ccccc1SCc1c(C)noc1C | 103 | 0 | 103 | 104 | 104 | 103
CCC(=O)Nc1ccc(NC(=S)NC(=O)c2cc3ccccc3o2)cc1 | 94 | 0 | 95 | 100 | 94 | 93
COc1ccccc1Cc1nnc(NC(=O)C2CCN(C(=O)c3ccco3)CC2)s1 | 88 | 0 | 101 | 81 | 91 | 84
COc1ccc(Br)cc1/C=N/n1c(COc2ccccc2)n[nH]c1=S | 87 | 0 | 96 | 92 | 96 | 97
COC(=O)C(Cc1ccc(O)cc1)NC(=O)c1ccc2c(c1)OCCO2 (configuration not stated) | 39*[may fluoresce violet] | 0 | ? | 237*[may fluoresce violet] | 67 | ?
Cc1ccc(CNC(=O)c2cc3c(=O)n4ccccc4nc3n(CC3CCCO3)c2=N)cc1 (configuration not stated) | 61 | 0 | ? | 221*[may fluoresce violet] | 95 | 19
CC(=O)c1ccc(CCCCCCCCCC(=O)O)s1 | 96 | 0 | 92 | 99 | 153* | 100
COc1ccc(S(=O)(=O)N(C)C)cc1NC(=O)CSc1nnc(-c2cccnc2)o1 | 108 | 0 | 107 | 101 | 107 | 106
O=S(=O)(c1ccc(F)cc1)N1CCCN(c2nccc(C(F)(F)F)n2)CC1 | 95 | 0 | 97 | 100 | 113 | 95
N=c1c(S(=O)(=O)c2ccccc2)cc2c(=O)n3ccccc3nc2n1CCCN1CCOCC1 | 86 | 0 | ? | 233*[may fluoresce violet] | 88 | ?
CSc1nsc(SC)c1C(=O)Nc1ccc(C(C)(C)C)cc1 | 115 | 0 | 116 | 117 | 114 | 123
COc1ccc(/C=N/NC(=O)Cn2cnc3ccccc3c2=O)cc1 | 49*[may fluoresce violet] | 0 | ? | 245*[may fluoresce violet] | 79 | 22
Cn1cnnc1SCc1ccc(C(=O)n2ncc(C#N)c2N)cc1 | 23*[may fluoresce violet] | 0 | nt | 303*[may fluoresce violet] | 106 | ?
C[C@@H]1COC(=O)[C@@H](CC(=O)OC(C)(C)C)C/C=C\C[C@H](CC(=O)NCCO)C(=O)N1 | 100 | 0 | 101 | 98 | 98 | 102
O=C(N/N=C/c1cc(Cl)cc([N+](=O)[O-])c1O)c1cc(-c2ccccn2)nc2ccccc12 | 101 | 0 | 108 | 95 | 105 | 104
CC(=O)Nc1ccc(NC(=O)C(C)OC(=O)CNS(=O)(=O)c2cccc(Cl)c2)cc1 (configuration not stated) | 83 | 0 | 87 | 90 | 94 | 90
COc1ccc(CCC(=O)NCCOc2ccccc2Cl)cc1 | 28*[may fluoresce violet] | 0 | ? | 185*[may fluoresce violet] | 70 | ?
SMILES | RPL19A TOR yeast | Efflux pump inh | CIT2 TOR yeast | MEP2-GFP yeast | LAP4 TOR yeast | AGP1 TOR yeast
C#CCOCCOCCOCCNc1nc(N2CCN(C(=O)CCCCCCCCCCNC(=O)[C@H](CCCCN)n3cc(C[C@@H](C)CC)nn3)CC2)nc(N2CCN(C(=O)CCCCCCCCCCNC(=O)[C@H](CCCN=C(N)N)n3cc(C[C@@H](C)CC)nn3)CC2)n1 | 63 | 1 | 99 | 114 | 198* | 99
CC(C)Cn1c(=O)c(C(=O)NCc2ccc3c(c2)OCO3)c(O)c2ccccc21 | 29*[may fluoresce violet] | 0 | ? | ? | ? | ?
C=C1C(=O)C=C2CN(C(=O)c3ccccc3)[C@@](Cc3ccc(F)cc3)(C(=O)OC)[C@@H]12 | 102 | 0 | 87 | 90 | 173* | 81
C/C(=N\NC(=O)c1ccc(N2CCCC2=O)cc1)c1ccncc1 | 98 | 0 | 106 | 93 | 106 | 101
CCN1c2ccccc2N(C)C1(C)c1ccccc1 (configuration not stated) | 98 | 0 | 102 | 103 | 102 | 95
COc1ccccc1C1c2ccc3ccccc3c2Oc2ncn(CCN(C)C)c(=N)c21 (configuration not stated) | 92 | 0 | 94 | 103 | 95 | 85
CN1c2ccccc2N(C)C1(C)c1ccccc1 | 39*[may fluoresce violet] | 0 | ? | 186*[may fluoresce violet] | 92 | 20
CCOC(=O)N1CCN(c2cc(=O)n(C3CCCCC3)c(=O)[nH]2)CC1 | 62 | 0 | ? | 266*[may fluoresce violet] | 60 | ?
NS(=O)(=O)c1ccc(NC(=S)N2CCC(O)CC2)cc1 | 105 | 0 | 109 | 102 | 96 | 109
Cc1cc(C)c(S(=O)(=O)Nc2ccc(O)cc2)cc1C | 90 | 0 | 86 | 100 | 90 | 87
O=C(Nc1cccnc1)c1c(O)c2cccc3c2n(c1=O)CC3 | 49*[may fluoresce violet] | 0 | ? | 150 | 38 | ?
CN1CCN(C(c2ccc(C(F)(F)F)cc2)c2cc(Cl)c3cccnc3c2O)CC1 (configuration not stated) | 57 | 0 | ? | 162 | 202*[may fluoresce violet] | ?
Clc1ccc2nc(N3CCNCC3)nc(-c3ccccc3)c2c1 | 39*[may fluoresce violet] | 0 | ? | ? | ? | ?
O=C(NCCc1ccccc1)C(c1ccc(F)cc1)N(C(=O)c1csnn1)C1CC1 (configuration not stated) | 28*[may fluoresce violet] | 0 | ? | 201*[may fluoresce violet] | 57 | ?
COc1ccc(-c2cc(C(F)(F)F)nc(N3CCOCC3)n2)cc1OC | 81 | 0 | 99 | 213* | 186* | 99
Cn1c(=O)c2c(ncn2CC(=O)Nc2ccccc2)n(C)c1=O | 59 | 1 | ? | 210*[may fluoresce violet] | 88 | nt
CCC(C)NC(=O)Nc1ccc2c(c1)N(C)C(=O)c1ccccc1S2 (configuration not stated) | 61 | 0 | ? | 188*[may fluoresce violet] | 91 | ?
COc1ccc(NC(=O)/C(C#N)=C/c2ccc[nH]2)c(OC)c1 | 101 | 0 | 103 | 98 | 88 | 98
